This is an account of results in PubChem BioAssay (NCI).

The panel holds about 83,000 compounds, 20% with a hit somewhere; the sample as a whole holds those more often.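 Each cell line was grown in a 96-well plate and treated with one concentration of compound for 48 hours. Values below 10 were considered active.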 Values without a mark were called inactive. Activity calls are given as the source filed them.

Test systems include HCT-15 colon; HT29 colon; SNB-75 CNS; SNB-19 CNS; U251 CNS; PC-3 prostate; SK-MEL-5 melanoma; UACC-62 melanoma; LOX IMVI melanoma; SK-MEL-28 melanoma.
Assay in all cases: NCI-60 one-dose screen, 48 h (100 = growth as untreated, 0 = no growth, -100 = all killed)
What all share (conditions): 10 µM unless noted

Turning to `O=C(Nc1cccc(C2=NCCN2)c1)c1ccc(N=Nc2ccc(C(=O)Nc3cccc(C4=NCCN4)c3)cc2)cc1`, the growth in the assay on HCT-15 colon is 82.2%; with HT29 colon it was 71.8%; with SNB-75 CNS, 48.7%; with SNB-19 CNS, 53.2%; with U251 CNS it was 16.5%; in the assay with PC-3 prostate, 63.4%. Moreover, the growth is 80.4% in the assay on SK-MEL-5 melanoma, 68.4% with UACC-62 melanoma, 75.8% in the assay on LOX IMVI melanoma and 59.3% in the assay on SK-MEL-28 melanoma.
For `CC(=O)Cc1ccccn1`, the growth in the assay with HCT-15 colon is 98.6%; in the assay with HT29 colon, 95.9%; in the assay on SNB-75 CNS, 104%; with SNB-19 CNS it was 114%; in the assay with U251 CNS it was 93.5%; with PC-3 prostate, 94.8%. The growth in the assay with SK-MEL-5 melanoma is 105%; with UACC-62 melanoma it was 108%; in the assay with LOX IMVI melanoma, 103%; with SK-MEL-28 melanoma it was 106%.
In the case of `COc1cnc2c(c1)C(=O)c1c-2n(CCCN2CCCC2)c(=O)c2cc(Cl)ccc12`, the growth in the assay with HCT-15 colon is 39.4%; with HT29 colon, -72.8% (active); in the assay on SNB-75 CNS, 19.2%; in the assay with SNB-19 CNS, 28.7%; with U251 CNS, 20.1%; in the assay with PC-3 prostate it was 20.4%. Also, the growth in the assay on SK-MEL-5 melanoma is 14.7%; with UACC-62 melanoma, 21.1%; in the assay on LOX IMVI melanoma, 12.5%; in the assay on SK-MEL-28 melanoma, 85.1%.
Turning to `N=C(N)c1ccc(-c2ccc(-c3cccs3)s2)cc1F`, the growth is -66.8% (active) in the assay on HCT-15 colon; -82.1% (active) in the assay on HT29 colon; -96.5% (active) in the assay on SNB-75 CNS; -65.1% (active) with SNB-19 CNS; -86.6% (active) with U251 CNS; -72.4% (active) in the assay on PC-3 prostate. In addition, the growth in the assay with SK-MEL-5 melanoma was -98% (active); in the assay with UACC-62 melanoma, -79.7% (active); with LOX IMVI melanoma, -76.7% (active); with SK-MEL-28 melanoma, -96% (active).
Take `O=C1/C(=C/c2ccccc2)SC(=Nc2ccccc2)N1Nc1ccccc1`: the growth with HCT-15 colon was 9.11% (active); in the assay on HT29 colon, 5.63% (active); in the assay on SNB-75 CNS, 24.2%; in the assay with SNB-19 CNS it was 23.3%; in the assay on U251 CNS it was 6.12% (active); in the assay with PC-3 prostate, 9.43% (active). Also, the growth is -95.7% (active) with SK-MEL-5 melanoma, -4.34% (active) with UACC-62 melanoma, -62.1% (active) with LOX IMVI melanoma and 8.52% (active) in the assay on SK-MEL-28 melanoma.
As for `Cc1ccc(C(=O)CC(=O)C(F)(F)C(F)(F)C(F)(F)F)s1`, the growth in the assay on HCT-15 colon is 105%; in the assay on HT29 colon it was 110%; in the assay with SNB-75 CNS, 96%; with SNB-19 CNS, 104%; in the assay on U251 CNS it was 108%; in the assay on PC-3 prostate it was 92.8%. Also, the growth in the assay with SK-MEL-5 melanoma was 106%; in the assay on UACC-62 melanoma, 96.6%; in the assay on LOX IMVI melanoma it was 104%; with SK-MEL-28 melanoma, 110%.
In the case of `O=C1/C(=C/c2cc(F)cc(F)c2)Cc2cc(F)cc(F)c21`, the growth with HCT-15 colon is 95.4%; in the assay on HT29 colon, 92.3%; with SNB-75 CNS it was 93.9%; in the assay with SNB-19 CNS it was 86.8%; in the assay with U251 CNS it was 104%; in the assay with PC-3 prostate, 88.1%. Also, the growth with SK-MEL-5 melanoma was 76.8%; in the assay on UACC-62 melanoma it was 85.6%; in the assay on LOX IMVI melanoma, 86.8%; in the assay with SK-MEL-28 melanoma, 96.7%.
For `C[N+](C)(C)CC(=O)N/N=C\c1ccco1`, the growth in the assay on HCT-15 colon was 102%; with HT29 colon, 92.6%; in the assay on SNB-75 CNS, 83.2%; with SNB-19 CNS it was 112%; in the assay with U251 CNS it was 98.7%; in the assay with PC-3 prostate, 95.8%. Also, the growth was 101% with SK-MEL-5 melanoma, 101% in the assay on UACC-62 melanoma, 101% with LOX IMVI melanoma and 105% in the assay on SK-MEL-28 melanoma.
For `c1ccc(-c2ccc(-c3ccccc3)[nH]2)cc1`, the growth with HCT-15 colon is 94.8%; in the assay on HT29 colon it was 101%; in the assay with SNB-75 CNS, 87.9%; in the assay with SNB-19 CNS it was 104%; with U251 CNS it was 105%; in the assay on PC-3 prostate, 99.8%. Further, the growth is 99% with SK-MEL-5 melanoma, 87.2% in the assay on UACC-62 melanoma, 103% in the assay with LOX IMVI melanoma and 107% in the assay on SK-MEL-28 melanoma.
With `COc1ccc(CNc2c3ccccc3nc3ccccc23)cc1F`, the growth is 11% in the assay with HCT-15 colon; 12.2% in the assay with HT29 colon; 42.5% in the assay with SNB-75 CNS; 28% in the assay on SNB-19 CNS; 26.9% in the assay with U251 CNS; 30.4% in the assay on PC-3 prostate. Further, the growth in the assay on SK-MEL-5 melanoma was 36.5%; in the assay on UACC-62 melanoma, 42.4%; with LOX IMVI melanoma, 1.25% (active); in the assay with SK-MEL-28 melanoma it was 46.7%.
For the compound `COc1cc2ncnc(Nc3ccc(S(=O)(=O)Nc4cc(C)on4)cc3)c2cc1OCCCN1CCN(c2ccc([N+](=O)[O-])cc2)CC1`, the growth in the assay with HCT-15 colon is 105%; in the assay with HT29 colon, 107%; in the assay with SNB-75 CNS it was 91.9%; in the assay with SNB-19 CNS it was 100%; with U251 CNS, 97.1%; in the assay on PC-3 prostate, 104%. Also, the growth in the assay with SK-MEL-5 melanoma is 111%; in the assay on UACC-62 melanoma it was 94.4%; in the assay on LOX IMVI melanoma it was 96.1%; with SK-MEL-28 melanoma it was 112%.
`O=C(c1ccc(OCCN2CCCCC2)cc1)c1c(-c2ccc(O)cc2)sc2cc(O)ccc12`: the growth in the assay with HCT-15 colon was 91.7%; in the assay with HT29 colon, 114%; in the assay on SNB-75 CNS, 53.5%; in the assay with SNB-19 CNS, 86.7%; with U251 CNS, 64.9%; in the assay on PC-3 prostate, 81.8%. Also, the growth is 71.5% in the assay with SK-MEL-5 melanoma, 92.1% with UACC-62 melanoma, 78.4% in the assay with LOX IMVI melanoma and 88.3% with SK-MEL-28 melanoma.
For `COc1cc(/C=C/c2cc(/C=C/c3ccc(O)c(OC)c3)n(C(=O)c3ccccc3Br)n2)ccc1O`, the growth in the assay with HCT-15 colon was 16.2%; with HT29 colon, 0.381% (active); in the assay with SNB-75 CNS, 27.3%; in the assay with SNB-19 CNS it was 36.2%; in the assay with U251 CNS, 35.1%; with PC-3 prostate, 12.9%. The growth in the assay with SK-MEL-5 melanoma was -1.91% (active); in the assay on UACC-62 melanoma, 3.48% (active); in the assay on LOX IMVI melanoma, 9.29% (active); in the assay on SK-MEL-28 melanoma it was 28.6%.
